Structures are written as SMILES. Inconclusive results are not listed. Entries that show only a call come without a potency. Where a structure was tested more than once in an assay, its records may differ in their call. The source made the active and inactive calls. Calls come from the whole dose curve; as a rule, active = well fitted inhibition curve with a large enough effect; inconclusive = small, poorly fitted or top-dose-only effect; inactive = flat fitted curve, though single readings scatter.
Potency is the fitted concentration of half-maximal effect.

The test deals with Glutathione peroxidase 1 (Homo sapiens) (UniProt P07203). In words: Primary qHTS Assay for Inhibitors of Recombinant Selenoprotein Glutathione Peroxidase 1 (GPX1) (AID 1845191). Note: nearly all actives have a fitted effect of over 65% in size. As to conditions: recombinant GPX1, GR-coupled NADPH fluorescence, 15 min; series mostly up to 48.8 µM. The procedure, abridged: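 10 nM GPX1 + cpd, 30 min RT; start w/ 1 mM GSH, 0.5 mM cumene hydroperoxide, 0.5 mM NADPH, 100 nM GR, 0.01% BSA; buffer 50 mM Tris-HCl pH 7.5, 2 mM EDTA, 150 mM NaCl; Fl 340/450, 0 & 15 min.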
Glutathione peroxidase 1 (Homo sapiens), sequence (P07203 whole entry, looked up): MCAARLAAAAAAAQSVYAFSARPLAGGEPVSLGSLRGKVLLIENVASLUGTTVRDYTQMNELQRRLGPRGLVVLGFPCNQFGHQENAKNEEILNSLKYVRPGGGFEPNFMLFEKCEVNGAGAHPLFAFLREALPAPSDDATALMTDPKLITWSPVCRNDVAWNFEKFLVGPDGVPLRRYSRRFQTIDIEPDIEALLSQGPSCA
A general note: In qHTS, concentration-response curves come from the screen itself.
As for `N#CC(c1ccnc(NCCc2cccnc2)n1)c1nc2ccccc2s1` (configuration not stated), the Potency entry is “inactive”.

In the case of `CC(C)C[C@@H](N)[C@H](O)C(=O)N[C@H](C(=O)N[C@H](C(=O)N[C@@H](CC(=O)O)C(=O)O)C(C)C)C(C)C`, the Potency entry is “inactive”.

For the compound `O=C(NCCCCN1CCOCC1)c1cc2ccccc2o1`, the Potency result was “inactive”.

With `CO[C@@H]1C(N(C)C(=O)c2ccccc2)C[C@H]2O[C@]1(C)n1c3ccccc3c3c4c(c5c6ccccc6n2c5c31)C(=O)NC4=O` (some centres not stated), the Potency result was “inactive”.

`CN(C)N=Nc1nc[nH]c1C(N)=O`: the Potency entry was “inactive”.

As for `CSc1cccc(Nc2ncc3cc(-c4c(Cl)cccc4Cl)c(=O)n(C)c3n2)c1`, the Potency result is “inactive”.

In the case of `Cn1cc(-c2ccc3nnc(Sc4ccc5ncccc5c4)n3n2)cn1`, the Potency result was “inactive”.

Regarding `O=[N+]([O-])c1ccc(Nc2ccccc2-c2ccccc2)c2nonc12`, the Potency result was “inactive”.

On to `Cc1ccc(NC(=O)c2ccc(CN3CCN(C)CC3)cc2)cc1Nc1nc(-c2cccnc2)cs1`, for which the Potency result is “inactive”.

As to `Cc1cccc(-c2[nH]c(C(C)(C)C)nc2-c2ccc3c(c2)OCO3)n1`, the Potency entry is “inactive”.

`CCCCCCCCCCCCCC(=O)N[C@H](CO)[C@H](O)c1ccc([N+](=O)[O-])cc1`: the Potency entry was “inactive”.

`CCC[C@H](N[C@@H](C)C(=O)N1[C@@H]2CCCC[C@H]2C[C@H]1C(=O)O)C(=O)OCC`: the Potency entry is “inactive”.

As for `CC(NCCc1ccc(O)cc1)C(O)c1ccc(O)cc1` (configuration not stated), the Potency entry was “inactive”.

As for `CCC(=O)NCC[C@@H]1CCc2ccc3c(c21)CCO3`, the Potency result was “inactive”.

Consider `Cc1nn(Cc2ccccc2Cl)c(C)c1CN(C)CC(O)COc1ccc(Cl)cc1` (configuration not stated), for which the Potency result was “inactive”.

As for `NCC1CCC(C(=O)O)CC1` (configuration not stated), the Potency entry was “inactive”.

For `CCC(c1ccc(O)cc1)C(CC)c1ccc(O)cc1` (configuration not stated), the Potency result was “inactive”.

Take `CCCCc1ccc(NS(=O)(=O)c2ccc(C)c(C(=O)N3CCN(c4cccc(C)c4C)CC3)c2)cc1`: the Potency entry is “inactive”.

As to `OC(c1cc(C(F)(F)F)nc2c(C(F)(F)F)cccc12)C1CCCCN1` (configuration not stated), the Potency entry was “inactive”.

On to `CN(C)CC[C@H](CSc1ccccc1)Nc1ccc(S(=O)(=O)NC(=O)c2ccc(N3CCN(Cc4ccccc4-c4ccc(Cl)cc4)CC3)cc2)cc1[N+](=O)[O-]`, for which the Potency result is “inactive”.

For the compound `COc1ccc2c(c1)c(C1=C(c3c[nH]c4ccccc34)C(=O)NC1=O)cn2CCCN(C)C`, the Potency result is “inactive”.

As for `COc1ccnc(CS(=O)c2nc3ccc(OC(F)F)cc3[nH]2)c1OC` (configuration not stated), the Potency is 9.04 µM (active) and inactive.
